Experimental data reported in PubChem BioAssay (NCATS).
Inconclusive results are not listed. Activity calls are given as the source filed them. The call rests on the fitted dose curve; in most records, active means well fitted curve in either direction with a large enough effect (not every such curve was filed as active); inconclusive means small, poorly fitted or top-dose-only effect, or another doubt; inactive means flat fitted curve, though single readings scatter.

Test: Stat Signaling Pathway (AID 446);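 further: ME-180 cervical cancer cells given 40 pM IL-6 alongside compound; SIE-controlled beta-lactamase reporter measured as 460/530 nm FRET emission ratio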
Conditions: ME-180 SIE beta-lactamase reporter, IL-6 stimulated, 5 h; series mostly up to 17.2 µM; activity, negative = inhibition: at the top concentration
Procedure, shortened: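 ME-180 cells carrying a SIE-driven beta-lactamase reporter are stimulated with 40 pM IL-6 for 5 h at 37C in the presence of compound. The 460/530 nm FRET substrate ratio is read after 2.5 h at RT. Data are normalised to 300 pM IL-6 and to 125 nM JAK inhibitor controls.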
On the % scale 0 is the no-effect control and ±100 the full control effect.

**Q.** Which “activity, negative = inhibition” value does the source give for `Cc1nnc(SCC2=C(C(=O)O)N3C(=O)[C@@H](NC(=O)Cn4cnnn4)[C@H]3SC2)s1` here?
**A.** 6.5% (inactive)

**Q.** For `C[C@]12CCC(=O)C=C1CC[C@@H]1[C@@H]2C(=O)C[C@@]2(C)[C@H]1CC[C@]2(O)C(=O)CO`, which “activity, negative = inhibition” value is on record?
**A.** 3.26% (inactive)

**Q.** For `COCCOC(=O)C1=C(C)NC(C)=C(C(=O)OC(C)C)C1c1cccc([N+](=O)[O-])c1` (stereo unspecified), which “activity, negative = inhibition” value is on record?
**A.** -3.91% (inactive)

**Q.** With `CN(C)[C@@H]1C(=O)C(C(N)=O)=C(O)[C@@]2(O)C(=O)C3=C(O)c4c(O)ccc(Cl)c4[C@@H](O)[C@H]3C[C@@H]12` as the molecule, how does the “activity, negative = inhibition” value read?
**A.** -5.68% (inactive)

**Q.** For `CCOC(=O)C1=C(C)NC(C)=C(C(=O)OC)C1c1cccc(Cl)c1Cl` (stereo unspecified), which “activity, negative = inhibition” value is on record?
**A.** -17% (inactive)

**Q.** Which “activity, negative = inhibition” value does the source give for `CCN1CCc2nc(N)oc2CC1` here?
**A.** 4.8% [at 38 µM] (inactive)

**Q.** Which “activity, negative = inhibition” value does the source give for `C(=C\c1ccccc1)/CN1CCN(C(c2ccccc2)c2ccccc2)CC1` here?
**A.** -22.3% (inactive)

**Q.** For `Cc1nc2ccccn2c(=O)c1CCN1CCC(C(=O)c2ccc(F)cc2)CC1`, which outcome is on record?
**A.** inactive

**Q.** With `CC1=C(C)C(=O)C(CCCCC#CCCCC#CCO)=C(C)C1=O` as the molecule, how does the outcome read?
**A.** inactive

**Q.** For `C[C@]12CCC(=O)C=C1CC[C@@H]1[C@@H]2CC[C@@]2(C)[C@H]1CC[C@]2(O)C(=O)CO`, which “activity, negative = inhibition” value is on record?
**A.** 0.0911% (inactive)

**Q.** With `COCCc1ccc(OCC(O)CNC(C)C)cc1` (stereo unspecified) as the molecule, how does the “activity, negative = inhibition” value read?
**A.** -10.7% (inactive)

**Q.** Which “activity, negative = inhibition” value does the source give for `c1ccc2c(c1)CCCC2C1=NCCN1` (stereo unspecified) here?
**A.** -3.21% (inactive)

**Q.** Which outcome does the source give for `CN(C)CCN(Cc1cccs1)c1ccccn1` here?
**A.** inactive

**Q.** For `COc1ccc2c(c1OC)C(=O)O[C@@H]2[C@H]1c2c(cc3c(c2OC)OCO3)CCN1C`, which “activity, negative = inhibition” value is on record?
**A.** -5.56% (inactive)

**Q.** With `COCC(=O)O[C@]1(CCN(C)CCCc2nc3ccccc3[nH]2)CCc2cc(F)ccc2[C@@H]1C(C)C` as the molecule, how does the “activity, negative = inhibition” value read?
**A.** -26.8% [at 38 µM] (inactive)

**Q.** For `Fc1ccc(C(c2ccc(F)cc2)N2CCN(C/C=C/c3ccccc3)CC2)cc1`, which “activity, negative = inhibition” value is on record?
**A.** -5.38% (inactive)
